# Reference: PubChem BioAssay AID778 (Sanford-Burnham Center for Chemical Genomics, 2007)
# In all, about 96,000 compounds went through this assay and about 20,000 (21%) were called active.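 The calls were made as follows: active = CYP2C19 inhibition above a set limit at 5 µM in the primary screen (cut at about 50% in these data); inactive = the rest.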 Only a sample is shown. Non-standard residues stand in square brackets, D forms with d. Residues, ends and D or L forms follow the SMILES beside them. ξ: configuration not given here. ξV = CC(C)C(N)C(=O)O
# Biological target: Cytochrome P450 2C19 (Homo sapiens) (UniProt P33261)
# Assay: blockers of cytochrome P450 2C19 activity – biochemical, luminescence, ADME assay, primary screen (AID 778);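 also: plate controls were negative control wells for no effect and 2.5 mM tranylcypromine positive control for full effect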
# Details: CYP2C19 Supersomes, luciferin-H EGE luminescence, 30 min; at 5 µM; hits give high values
# Sequence of Cytochrome P450 2C19 (Homo sapiens) (P33261 whole entry, looked up): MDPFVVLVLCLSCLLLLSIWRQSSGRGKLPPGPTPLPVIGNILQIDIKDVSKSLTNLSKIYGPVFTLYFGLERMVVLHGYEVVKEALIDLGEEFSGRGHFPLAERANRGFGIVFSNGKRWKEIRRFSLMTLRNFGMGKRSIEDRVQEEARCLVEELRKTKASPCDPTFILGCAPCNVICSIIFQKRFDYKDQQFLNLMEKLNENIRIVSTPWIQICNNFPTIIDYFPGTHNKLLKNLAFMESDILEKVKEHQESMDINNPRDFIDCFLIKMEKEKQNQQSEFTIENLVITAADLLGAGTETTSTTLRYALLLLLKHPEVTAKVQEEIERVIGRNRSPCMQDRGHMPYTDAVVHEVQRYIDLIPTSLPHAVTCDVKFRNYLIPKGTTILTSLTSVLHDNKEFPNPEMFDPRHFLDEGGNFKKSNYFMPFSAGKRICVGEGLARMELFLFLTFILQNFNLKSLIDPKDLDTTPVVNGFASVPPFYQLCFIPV
row,SMILES,inhibition
1,O=C(NCCCN1CCOCC1)c1cc2c(s1)CCC2,52.8% (active)
2,Cc1ccc(-c2csc(-c3c[nH]c4ccccc34)n2)cc1,-2.4% (inactive)
3,Cc1nc(CNS(=O)(=O)c2cccnc2)cs1,19.3% (inactive)
4,COc1ccc(CCNC(=O)c2cc3sccc3n2C)cc1OC,50.9% (active)
5,C(=N\n1cnnc1)/c1cccnc1,-5.3% (inactive)
6,Cc1[nH]c2ccccc2c1C(=O)COC(=O)C(C)C,25.9% (inactive)
7,Cc1ccccc1NC(=O)NCc1ccco1,-11.9% (inactive)
8,CCNc1nc(SCCOc2ccccc2)nc(N(C)C)n1,12.3% (inactive)
9,Cc1ccc(Oc2ccc(N)cc2)cc1,87.9% (active)
10,CCCCOC(=O)CNc1nnc(SCC(=O)OCC)[nH]c1=O,-15.4% (inactive)
11,CCOC(=O)c1sc(N(Cc2ccccc2)C(=O)CN2C(=O)CN(C)C2=O)nc1C,14.5% (inactive)
12,O=S(=O)(Cc1cc(Sc2ccccc2)nc(-c2ccccc2)n1)c1ccccc1,50.5% (active)
13,Cc1ccc(S(=O)(=O)NCc2nc3ccccc3c(=O)n2N)cc1,-4% (inactive)
14,CCN1CCCC1CNC(=O)c1cc2c(=O)n(C)c3ccccc3c2n1C (configuration not stated),-9.3% (inactive)
15,Cc1cc(NC(=O)Nc2ccccc2)n(-c2ccccc2)n1,29.8% (inactive)
16,CCOC(=O)C1(Cc2ccc(O)cc2)NC(c2ccccc2F)C2C(=O)N(C)C(=O)C21 (configuration not stated),-4.2% (inactive)
17,CC(C)c1ccc(/C=C/C(=O)NNC(=O)c2cccnc2)cc1,1.1% (inactive)
18,COc1ccc(C(CNC(=O)c2cccnc2SC)N2CCOCC2)cc1 (configuration not stated),11.3% (inactive)
19,CCOC(=O)C1=C(CN2CCc3ccccc32)NC(=O)NC1c1cccc([N+](=O)[O-])c1 (configuration not stated),63.5% (active)
20,O=C(Nc1ccc(Cl)cc1)N1CCc2[nH]c3ccccc3c2C1,13.4% (inactive)
21,COc1ccc(CCNC(=O)CCCCn2c(=O)[nH]c3ccccc3c2=O)cc1OC,16.8% (inactive)
22,Cn1c(=O)cc(OCCCC(=O)N2CCN(Cc3ccc4c(c3)OCO4)CC2)c2ccccc21,36.7% (inactive)
23,CC(C)CCNC(=O)C1CCCN(S(=O)(=O)c2ccc(F)cc2)C1 (configuration not stated),7.6% (inactive)
24,COC(=O)c1ccc(C2C3=C(Nc4nnnn42)c2ccccc2OC3)cc1 (configuration not stated),98.9% (active)
25,CCCCNC(=O)OC(C)CNC(=O)OC (configuration not stated),2.3% (inactive)

row,SMILES,inhibition
1,CNC(=S)N1N=C(c2ccccc2)CC1c1ccc(Br)cc1 (configuration not stated),29.6% (inactive)
2,CN=C1S/C(=C\c2ccc(Sc3ccc(Cl)cc3)o2)C(=O)N1C,7.4% (inactive)
3,CC1C/C(=N/NC(=O)c2cccs2)CC(C)(C)C1 (configuration not stated),41.9% (inactive)
4,O=C(Nc1cccc2ccccc12)N1CCN(Cc2ccc3c(c2)OCO3)CC1,35.2% (inactive)
5,O=C(Nc1ccc(F)c(Cl)c1)C1CCN(S(=O)(=O)c2cccnc2)CC1,41.7% (inactive)
6,CCCC(O)(c1ccc(OC)cc1)C(CN(C)C)c1ccccc1 (configuration not stated),-13.2% (inactive)
7,c1ccc2c(c1)OCC(c1nn3cnnc3s1)O2 (configuration not stated),74.8% (active)
8,COc1ccc(C(=O)Nc2nc(-c3ccc(OC)cc3)c(-c3ccc([N+](=O)[O-])cc3)s2)cc1,6.9% (inactive)
9,Cc1nc2ccccc2c(=O)n1CCCn1ccnc1,50.8% (active)
10,CC1(C)CC(=O)C=C(NC2CC(C)(C)NC(C)(C)C2)C1,-1.1% (inactive)
11,Cc1ccc(C(=O)Nc2nnc(-c3cccs3)s2)cc1C,-8.8% (inactive)
12,COc1ccc(N(CC(=O)N/N=C/c2cccc3c2OCCO3)S(=O)(=O)c2ccc(NC(C)=O)cc2)cc1,33.4% (inactive)
13,CC(C)c1cc(C(N)=O)c(NC(=O)c2cccc(COc3ccc(Br)cc3)c2)s1,5.8% (inactive)
14,CN(c1cccc(NC(=O)Nc2ccc(Cl)cc2)c1)S(C)(=O)=O,28.5% (inactive)
15,CCOC(=O)c1sc(NC(=O)c2cc(S(=O)(=O)N3CCOCC3)ccc2C)nc1C,35.4% (inactive)
16,Cc1ccc(C(c2nnnn2CS(=O)(=O)c2ccc(C)cc2)N2CCC(C)CC2)cc1 (configuration not stated),3.8% (inactive)
17,CC(C)(C)NS(=O)(=O)CC12CCC(CC1=O)C2(C)C (configuration not stated),17.8% (inactive)
18,CC(=NCc1ccco1)c1c(C(F)(F)F)[nH]n(-c2nc3ccccc3s2)c1=O,28.3% (inactive)
19,C=CCn1c(N)c(S(=O)(=O)c2cccs2)c2nc3ccccc3nc21,80.5% (active)
20,CCOC(=O)c1sc(NC(=O)CSc2nc(C)cc(C(F)(F)F)n2)c(C#N)c1C,19.8% (inactive)
21,CC(C)Oc1ccc(C(=O)Nc2cc(=O)n(C)c(=O)n2C)cc1,12.2% (inactive)
22,CCc1ccc2oc(=O)cc(CN3CCCCC3C)c2c1 (configuration not stated),92.7% (active)
23,Cn1c(SCC(=O)Nc2cccc(NC(=O)c3cccs3)c2)nnc1-c1ccncc1,54% (active)
24,Cc1[nH][nH]c(=O)c1N=Nc1ccccc1,13.3% (inactive)
25,O=C(Nc1ccccc1Cl)O/N=C(/c1ccccc1)c1ccccn1,21.3% (inactive)

row,SMILES,inhibition
1,N#C/C=C1\Sc2ccccc2C(=O)N1CC(=O)N1CCN(S(=O)(=O)c2ccccc2)CC1,-22.8% (inactive)
2,Cc1cccc(N2CC(C)Cn3c2nc2c3c(=O)n(CC(=O)OCc3ccccc3)c(=O)n2C)c1 (configuration not stated),66.5% (active)
3,CCOC(=O)c1sc(NC(=O)CSc2nnc(-c3ccco3)o2)c(C(=O)OCC)c1C,25.2% (inactive)
4,Clc1ccc(-c2cc(COc3ccccc3)no2)cc1Cl,10.4% (inactive)
5,CC(C)(C)OC(=O)c1c(N)n(CCCN2CCCC2=O)c2nc3ccccc3nc12,-3.9% (inactive)
6,COc1cc(OC)cc(C(=O)NC2CCN(C(=O)N3c4ccccc4Sc4ccccc43)CC2)c1,5.8% (inactive)
7,COc1ccc(OC)c2c1sc(=NC(=O)CN1C(=O)CCC1=O)n2C,11.6% (inactive)
8,Cn1c(Cc2cccc3ccccc23)nnc1SCC(=O)N1CCN(c2cccc(Cl)c2)CC1,12% (inactive)
9,COc1ccccc1C1C2=C(COC2=O)Nc2cc3c(cc21)OCO3 (configuration not stated),91.7% (active)
10,CC(C)C1C2=C(CC(C)(C)CC2=O)ON1c1ccccc1 (configuration not stated),34.7% (inactive)
11,CC1=CC(C)(C)N(C(=O)CSc2nccn2C)c2cc(C)ccc21,82.8% (active)
12,O=C1CC(Sc2ncn[nH]2)C(=O)N1c1ccccc1 (configuration not stated),14.1% (inactive)
13,CCOCCN(C=O)c1cccc(OC)c1,26.6% (inactive)
14,O=C(c1ccc(Cl)c(Cl)c1)N1CCCC1,15.1% (inactive)
15,CCC(=O)c1ccc(OCC(O)CN2C(=O)NC(C)(C)C2=O)cc1 (configuration not stated),31.7% (inactive)
16,COC(=O)c1sccc1NC(=O)CCC1CCCC1,-0.5% (inactive)
17,O=C(c1ccco1)N1CCN(CC(=O)N(C2CCCCC2)C2CCS(=O)(=O)C2)CC1 (configuration not stated),-21.3% (inactive)
18,COc1ccc(CCNC(=O)c2ccc3c(c2)NC(=O)C(N2CCOCC2)S3)cc1OC (configuration not stated),43.7% (inactive)
19,CSCCC(NC(=O)COc1ccccc1)C(=O)OCC(=O)c1cc2ccccc2o1 (configuration not stated),28.3% (inactive)
20,C=CCN1C(=O)C(O)(CC(=O)c2ccc(Cl)cc2)c2ccccc21 (configuration not stated),89.1% (active)
21,CCCCCC(=O)Nc1ccc2oc(-c3ccncc3)nc2c1,77.7% (active)
22,CCOc1cc(CN2CCN(C(=O)CC(C)C)CC2)ccc1OC,-10.6% (inactive)
23,CCOC(=O)CNC(=O)CSc1nnc(-c2cccc(OC)c2)n1CC,20.1% (inactive)
24,COc1cccc(-c2cnc(OC(C)(C)C)nc2OC(C)(C)C)c1,9.2% (inactive)
25,Cn1c(=O)n(C)c2cc(C(=O)Nc3ccc4c(c3)OCO4)ccc21,-13.9% (inactive)

row,SMILES,inhibition
1,Cc1nc2ccc(C(=O)O)cc2[nH]1,-2.4% (inactive)
2,CC(=O)NC(C(=O)NCC(N)=O)C(C)C (configuration not stated) (Ac-[ξV]-Gly-NH2),-4% (inactive)
3,CN(C)C(CNC(=O)CCCOc1ccccc1)c1ccco1 (configuration not stated),84.2% (active)
4,O=C(Nc1cccc(-c2nc3ncccc3o2)c1)c1ccco1,5.2% (inactive)
5,NC(N)=N/N=C/c1ccc(OCc2ccc(Cl)cc2Cl)cc1,-10.2% (inactive)
6,CCN1CCCC1Cn1cnc2c([nH]c3cc(OC)ccc32)c1=O (configuration not stated),-3.7% (inactive)
7,O=c1cc(CSc2ccc(Cl)cc2)nc(N2CCOCC2)[nH]1,38.8% (inactive)
8,CC(=NCc1ccco1)C1=C(O)c2ccccc2C1=O,81.8% (active)
9,C=CCOc1ccc(Cl)cc1CNCCCN1CCOCC1,5.8% (inactive)
10,CCOc1cc2[nH]c(=S)n(Cc3ccc(C(=O)NCCOC)cc3)c(=O)c2cc1OCC,-10.8% (inactive)
11,CC1(C)C2CCC1(C)C(OC(=O)CCn1ccnc1)C2 (configuration not stated),99.5% (active)
12,Cc1ccc(Cc2cncc(O)c2)cc1S(=O)(=O)O,1.6% (inactive)
13,Cn1c(-c2sc3cc(C(F)(F)F)cnc3c2-c2ccccc2)n[nH]c1=S,47.3% (inactive)
14,COc1ccc(OC)c(NC(=O)CSc2nc(N)c(-c3ccccc3)c(=O)[nH]2)c1,11.1% (inactive)
15,Clc1ccc(C2CC(c3cccs3)n3ncnc3N2)cc1Cl (configuration not stated),81.9% (active)
16,O=C(NCCc1ccccn1)c1cc(C(=O)C2CCCCC2)c[nH]1,-1.5% (inactive)
17,Cc1ccc(NC(=S)NC(NC(=O)Cc2cccc3ccccc23)C(Cl)(Cl)Cl)cc1 (configuration not stated),49.5% (inactive)
18,CCCCNc1nc2ccccc2nc1NS(=O)(=O)c1cccs1,2.4% (inactive)
19,CCCOC(=O)Cc1c(O)c2ccccc2[nH]c1=O,-12.3% (inactive)
20,C=CCNC(=O)c1ccc(C)c(Br)c1,19.1% (inactive)
21,CCC/C(O)=C1\C(=O)CC(C)(C)CC1=Nc1ccccc1OC,45.5% (inactive)
22,Cc1ccc(C(=O)c2c(NC(=O)c3ccccc3)sc(C)c2C)cc1,23.7% (inactive)
